Laboratory results taken from the supplement of paper PMC9588786.
Where a name gives a salt, the structure may show the parent alone. ± gives the standard deviation of the averaged measurements.
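Also: viability read as CCK-8 absorbance at 450 nm in cells co-exposed to the GPX4 inhibitor RSL3, relative to a 0.01% DMSO vehicle control.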

The molecules below were run on HT-1080 (assay: relative cell viability with RSL3 co-treatment (fraction of control); higher = stronger protection from RSL3-induced ferroptosis (higher viability)). Details: 10 µM.
Molecule `O=C(NOCC(O)CO)c1cc(Br)c(F)c(F)c1Nc1ccc(I)cc1F` (stereo not drawn) has a relative cell viability of 0.897 ± 0.061.
Molecule `Cc1[nH]c(/C=C2\C(=O)Nc3ccc(S(=O)(=O)N(C)c4cccc(Cl)c4)cc32)c(C)c1C(=O)N1CCN(C)CC1` has a relative cell viability of 0.547 ± 0.075.
Molecule `CCOc1cc2ncc(C#N)c(Nc3ccc(F)c(Cl)c3)c2cc1NC(=O)/C=C/CN(C)C` [Pelitinib (EKB-569)] has a relative cell viability of 0.247 ± 0.081.
`C[C@@H](Oc1cc(-n2cnc3ccc(CN4CCN(C)CC4)cc32)sc1C(N)=O)c1ccccc1C(F)(F)F` showed a relative cell viability of 0.573 ± 0.042.
For `C=CC(=O)Nc1cccc(Nc2nc(Nc3ccc(N4CCN(C(C)=O)CC4)cc3OC)ncc2C(F)(F)F)c1` [Rociletinib (CO-1686, AVL-301)], the relative cell viability was 0.573 ± 0.2.
In the case of `OCCn1cc(-c2cnc3nnn(Cc4ccc5ncccc5c4)c3n2)cn1`, the relative cell viability is reported as 0.813 ± 0.09.
With `CN(C)CCOc1ccc(-c2nc(-c3ccncc3)c(-c3ccc4c(c3)CC/C4=N\O)[nH]2)cc1` the relative cell viability was 0.833 ± 0.1.
In the case of `CSc1cccc(Nc2ncc3cc(-c4c(Cl)cccc4Cl)c(=O)n(C)c3n2)c1`, the relative cell viability is reported as 0.683 ± 0.1.
With `Cc1ccc(F)c(NC(=O)Nc2ccc(-c3cccc4[nH]nc(N)c34)cc2)c1` [Linifanib (ABT-869)] the relative cell viability was 0.36 ± 0.046.
For `Cc1[nH]c(/C=C2\C(=O)Nc3ccc(S(=O)(=O)Cc4c(Cl)cccc4Cl)cc32)c(C)c1C(=O)N1CCC[C@@H]1CN1CCCC1`, the relative cell viability was 0.19 ± 0.046.
In the case of `O=C1NC(=O)/C(=C/c2ccc3c(c2)OC(F)(F)O3)S1`, the relative cell viability is reported as 0.82 ± 0.07.
Molecule `Cc1csc(-c2nnc(Nc3ccc(Oc4ncccc4-c4ccnc(N)n4)cc3)c3ccccc23)c1` has a relative cell viability of 0.56 ± 0.087.
In the case of `CN1CCN(c2ccc(C(=O)Nc3n[nH]c4ccc(Cc5cc(F)cc(F)c5)cc34)c(NC3CCOCC3)c2)CC1` [Entrectinib (RXDX-101)], the relative cell viability is reported as 0.537 ± 0.045.
`CC(C)(C#N)c1ccc(N2C(=O)OCc3cnc4ccc(-c5cnc6ccccc6c5)cc4c32)cc1` was tested, and the relative cell viability was 0.45 ± 0.18.
For `N#Cc1c(O)c2c(-c3ccc(-c4ccccc4O)cc3)csc2[nH]c1=O`, the relative cell viability was 0.793 ± 0.046.
Molecule `CC(C)(C)NS(=O)(=O)c1cncc(-c2cc(F)c3nc(N)nn3c2)c1` has a relative cell viability of 0.803 ± 0.15.
With `N#CCNC(=O)c1ccc(-c2ccnc(Nc3ccc(N4CCOCC4)cc3)n2)cc1` [Momelotinib (CYT387)] the relative cell viability was 0.4 ± 0.075.
With `CN1CCN(c2ccc(-c3ccncc3-c3cc(F)c(O)c(F)c3)cc2)CC1` the relative cell viability was 0.48 ± 0.25.
Work on `N=C(N)NC(=N)NCCc1ccccc1` [Phenformin HCl] yielded a relative cell viability of 0.877 ± 0.042.
Work on `Nc1cccc(S(=O)(=O)N2CCCN(S(=O)(=O)c3ccc4c(c3)OCCO4)CC2)c1` yielded a relative cell viability of 0.767 ± 0.049.
`CC(C)[C@H](CO)Nc1nc(Nc2cccc(Cl)c2)c2ncn(C(C)C)c2n1` [Purvalanol A] gave a relative cell viability of 0.65 ± 0.09.
Molecule `CNC(=O)c1cc(Oc2ccc(NC(=O)Nc3ccc(Cl)c(C(F)(F)F)c3)c(F)c2)ccn1` [Regorafenib (BAY 73-4506)] has a relative cell viability of 0.483 ± 0.086.
`CNC(=O)c1cc(Oc2ccc(NC(=O)Nc3ccc(Cl)c(C(F)(F)F)c3)cc2)ccn1` [Sorafenib] gave a relative cell viability of 0.693 ± 0.14.
For `CS(=O)(=O)CCNCc1ccc(-c2ccc3ncnc(Nc4ccc(OCc5cccc(F)c5)c(Cl)c4)c3c2)o1` [Lapatinib], the relative cell viability was 1.21 ± 0.064.
`COc1ccc(F)c(F)c1C(=O)c1cnc(NC2CCN(S(C)(=O)=O)CC2)nc1N` showed a relative cell viability of 0.577 ± 0.15.
For `CCN1CCN(Cc2ccc(C(=O)Nc3ccc(C)c(Oc4ccc5c(c4)CC(=O)N5)c3)cc2C(F)(F)F)CC1`, the relative cell viability was 0.46 ± 0.046.
Work on `Nc1ncnc2c1c(-c1cnc3[nH]ccc3c1)nn2C1CCCC1` yielded a relative cell viability of 0.397 ± 0.092.
Work on `CCOc1cc(N2CCC(O)CC2)ccc1Nc1ncc2c(n1)N(C)c1ccccc1C(=O)N2C` yielded a relative cell viability of 0.793 ± 0.015.
`C=CC(=O)Nc1cccc(Oc2nc(Nc3ccc(N4CCN(C)CC4)cc3)ncc2Cl)c1` was tested, and the relative cell viability was 0.337 ± 0.057.
For `CNC(=O)c1cccc(-c2ccc3c(N4CCOC[C@@H]4C)nc(N4CCOC[C@@H]4C)nc3n2)c1` [Vistusertib (AZD2014)], the relative cell viability was 0.52 ± 0.18.
For `O=C(O)c1ccc(N2C(=O)/C(=C\c3ccc(-c4ccc([N+](=O)[O-])cc4)o3)C=C2c2ccccc2)cc1`, the relative cell viability was 1.24 ± 0.092.
Work on `COc1cc(Nc2ncc3c(n2)-c2ccc(Cl)cc2C(c2c(F)cccc2OC)=NC3)ccc1C(=O)O` [Alisertib (MLN8237)] yielded a relative cell viability of 0.39 ± 0.18.
Molecule `CO[C@H]1C[C@@H]2CC[C@@H](C)[C@@](O)(O2)C(=O)C(=O)N2CCCC[C@H]2C(=O)O[C@H]([C@H](C)C[C@@H]2CC[C@@H](OP(C)(C)=O)[C@H](OC)C2)CC(=O)[C@H](C)/C=C(\C)[C@@H](O)[C@@H](OC)C(=O)[C@H](C)C[C@H](C)/C=C/C=C/C=C/1C` [Ridaforolimus (Deforolimus, MK-8669)] has a relative cell viability of 0.847 ± 0.14.
In the case of `Cc1cc2c(F)c(Oc3ncnn4cc(OC[C@@H](C)OC(=O)[C@H](C)N)c(C)c34)ccc2[nH]1`, the relative cell viability is reported as 0.653 ± 0.095.
In the case of `CNC(=O)c1cc(Oc2ccc3nc(N[C@@H]4CCCC[C@H]4O)sc3c2)ccn1`, the relative cell viability is reported as 0.767 ± 0.05.
Molecule `NC(=O)Nc1cc(-c2cccc(F)c2)sc1C(=O)N[C@H]1CCCNC1` has a relative cell viability of 0.55 ± 0.01.
With `COc1ncc(-c2cc(-c3ncc(CN4C[C@@H](C)O[C@@H](C)C4)o3)c3cn[nH]c3c2)cc1NS(C)(=O)=O` the relative cell viability was 0.563 ± 0.051.
`CN1CCCN(C(=O)c2cccc(-c3ccc(/C=C4/C(=O)Nc5ccc(Cl)cc54)o3)c2)CC1` was tested, and the relative cell viability was 0.743 ± 0.061.
